# Reference: PubChem BioAssay (Tox21)
# Results filed as inconclusive are left out. Entries that show only a call come without a potency. A structure can be active in one record and inactive in another. Activity calls are given as the source filed them. Unless noted, the call rests on the fitted dose curve; in most records, active means well fitted curve in the direction sought with a large enough effect in the repeat runs; inconclusive means weak or mixed curves; inactive means no such curve, though single readings can be large; an effect the other way counts as inactive or inconclusive.
# What was measured:
# [1] = qHTS assay to identify small molecule agonists of the peroxisome proliferator-activated receptor delta (PPARd) signaling pathway - cell viability counter screen (AID 743211); conditions: PPARd-bla HEK293H viability, CellTiter-Glo luminescence, 17 h; series mostly up to 62.6 µM; further: nearly all actives have a fitted effect of over 55% in size
# In short: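 Multiplexed format: after the 2 h room-temperature LiveBLAzer B/G FRET step, CellTiter-Glo was added to the same wells. Luminescence after 30 min gave cell viability; compound exposure was 17 h at 37C.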
# [2] = target: Peroxisome proliferator-activated receptor delta (Homo sapiens) (UniProt Q03181); assay: qHTS assay to identify small molecule agonists of the peroxisome proliferator-activated receptor delta (PPARd) signaling pathway (AID 743212; calls by dose curve); conditions: HEK293H PPARd-UAS-bla, beta-lactamase FRET ratio, 17 h; series mostly up to 62.6 µM
# In short: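 HEK293H UAS-bla reporter cells, human PPARd system; compounds delivered in DMSO after 5 h plating, then at 37 C. Beta-lactamase FRET read, 2 h RT substrate step.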
# [3] = qHTS assay to identify small molecule antagonists of the peroxisome proliferator-activated receptor delta (PPARd) signaling pathway - cell viability counter screen (AID 743213); conditions: PPARd-bla HEK293H viability, CellTiter-Glo luminescence, 17 h; series mostly up to 62 µM; further: nearly all actives have a fitted effect of over 50% in size
# In short: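 CellTiter-Glo was added to PPARd-bla HEK293H wells following 17 h compound treatment in the presence of 300 nM L165041. Luminescence was recorded after 30 min at room temperature.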
# [4] = target: Peroxisome proliferator-activated receptor delta (Homo sapiens) (UniProt Q03181); assay: qHTS assay to identify small molecule antagonists of the peroxisome proliferator-activated receptor delta (PPARd) signaling pathway (AID 743215; active means well fitted inhibition curve with a large enough effect in the signal ratio in the repeat runs, not every such curve was filed as active; the % refers to the signal ratio;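 further: cells stimulated with agonist L165041 at 300 nM final during compound exposure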; further: potency means the concentration at half of the fitted maximal effect); conditions: HEK293H PPARd-UAS-bla, beta-lactamase FRET ratio, antagonist, 17 h; series mostly up to 62 µM
# In short: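 With L165041 present at 300 nM final, compounds were incubated 17 h at 37 C on PPARd UAS-bla HEK293H cells. A FRET-based beta-lactamase substrate was then applied for 2 h at room temperature and fluorescence intensity recorded.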
# [5] = target: Bile acid receptor (Homo sapiens) (UniProt Q96RI1); assay: qHTS assay to identify small molecule antagonists of the farnesoid-X-receptor (FXR) signaling pathway (AID 743217; active means well fitted inhibition curve with a large enough effect in the signal ratio in the repeat runs, not every such curve was filed as active; the % refers to the signal ratio); conditions: HEK293T FXR-UAS-bla, beta-lactamase ratio, CDCA-stimulated, 16 h; series mostly up to 62.6 µM
# In short: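 In this cell-based antagonist screen, inhibition of CDCA-driven (50 uM final) UAS-beta-lactamase expression in HEK 293T cells was measured by FRET fluorescence following 16 h compound exposure at 37 °C.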
# [6] = qHTS assay to identify small molecule agonists of the farnesoid-X-receptor (FXR) signaling pathway - cell viability counter screen (AID 743218); conditions: FXR-bla HEK293T viability, CellTiter-Glo luminescence, 16 h; series mostly up to 62.6 µM; further: nearly all actives have a fitted effect of over 45% in size
# In short: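 After 16 h at 37 C with test compounds, FXR-bla HEK 293T cells were given LiveBLAzer B/G substrate for 2 h at RT and then CellTiter-Glo; luminescence was taken after 30 min.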
# [7] = target: Bile acid receptor (Homo sapiens) (UniProt Q96RI1); assay: qHTS assay to identify small molecule agonists of the farnesoid-X-receptor (FXR) signaling pathway (AID 743220; active means well fitted activation curve with a large enough effect in the signal ratio in the repeat runs, not every such curve was filed as active; the % refers to the signal ratio); conditions: HEK293T FXR-UAS-bla, beta-lactamase FRET ratio, 16 h; series mostly up to 62.6 µM
# In short: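 Beta-lactamase reporter under UAS control in GeneBLAzer FXR HEK 293T cells (5000/well) measured with LiveBLAzer FRET substrate after 2 h at room temperature. Compound exposure lasted 16 h at 37C.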
# [8] = qHTS assay to identify small molecule antagonists of the farnesoid-X-receptor (FXR) signaling pathway - cell viability counter screen (AID 743221; active means well fitted cell-killing curve with a large enough effect in the repeat runs, not every such curve was filed as active; further: nearly all actives have a fitted effect of over 50% in size); conditions: FXR-bla HEK293T viability, CellTiter-Glo luminescence, 16 h; series mostly up to 62.6 µM
# In short: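 CellTiter-Glo, 30 min RT, luminescence; same wells as the LiveBLAzer FRET read. Cells: FXR-UAS-bla HEK 293T. Treatment: compound with chenodeoxycholic acid 50 uM final, 16 h at 37 C.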
# [9] = target: Vitamin D3 receptor (Homo sapiens) (UniProt P11473); assay: qHTS assay to identify small molecule antagonists of the vitamin D receptor (VDR) signaling pathway (AID 743223; active means well fitted inhibition curve with a large enough effect in the signal ratio in the repeat runs, not every such curve was filed as active; the % refers to the signal ratio); conditions: VDR-UAS-bla HEK293T, beta-lactamase FRET ratio, 16 h; series mostly up to 61 µM
# In short: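 After VDR-bla cells are plated and left 4 h at 37C, DMSO-dissolved compounds and 3 nM (final) calcitriol agonist are added. Incubation continues 16 h at 37C; FRET beta-lactamase substrate then develops 2 h at room temperature.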
# [10] = qHTS assay to identify small molecule agonists of the vitamin D receptor (VDR) signaling pathway - cell viability counter screen (AID 743224); conditions: VDR-bla HEK293T viability, CellTiter-Glo luminescence, 16 h; series mostly up to 62.6 µM; further: nearly all actives have a fitted effect of over 50% in size
# In short: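 Here cell health was gauged by luminescent ATP detection (CellTiter-Glo, 30 min RT) in VDR-bla cells that had been incubated with test compounds for 16 h at 37C and 5% CO2.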
# [11] = qHTS assay to identify small molecule antagonists of the vitamin D receptor (VDR) signaling pathway - cell viability counter screen (AID 743225); conditions: VDR-bla HEK293T viability, CellTiter-Glo luminescence, 16 h; series mostly up to 61 µM; further: nearly all actives have a fitted effect of over 50% in size
# In short: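 Cytotoxicity toward the VDR-bla HEK 293T line was scored by ATP-based CellTiter-Glo luminescence, read in the wells already used for the beta-lactamase readout after 16 h compound treatment under 3 nM 1-alpha,25-dihydroxyvitamin D3 stimulation.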
# [12] = qHTS assay to identify small molecule agonists of the NFkB signaling pathway (AID 1159509; active means well fitted curve in the direction sought with a large enough effect in the signal ratio in the repeat runs, not every such curve was filed as active; the % refers to the signal ratio); conditions: NFkB-bla ME-180 cells, beta-lactamase FRET ratio, 5 h; series mostly up to 61 µM
# In short: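 After overnight attachment, reporter cells received test compounds, DMSO or positive controls and were incubated 5 hr at 37 C. FRET substrate was then added for 1.5 hr at room temperature before dual-emission fluorescence reading.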
# [13] = qHTS assay to identify small molecule agonists of the endoplasmic reticulum stress response signaling pathway (AID 1159516; active means well fitted activation curve with a large enough effect in the signal ratio in the repeat runs, not every such curve was filed as active; the % refers to the signal ratio); conditions: ESRE-bla HeLa, ER stress beta-lactamase reporter, 5 h; series mostly up to 61 µM
# In short: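 Reporter HeLa cells (ESRE-beta-lactamase) underwent 5 hr compound incubation at 37 C and 5% CO2 in quantitative HTS format. Detection followed 2 hr of FRET substrate loading at room temperature.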
# [14] = qHTS assay to identify small molecule agonists of the endoplasmic reticulum stress response signaling pathway - cell viability counter screen (AID 1159517; calls by dose curve); conditions: ESRE-bla HeLa viability, CellTiter-Glo luminescence, 5 h; series mostly up to 61 µM
# In short: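 Cells, HeLa ESRE-bla; density, 1,500/well; dosing, 5 hr at 37 C, 5% CO2; readout, CellTiter-Glo luminescence after 30 min RT.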
# [15] = qHTS assay to identify small molecule antagonists of the retinoid-related orphan receptor gamma (ROR-gamma) signaling pathway - cell viability counter screen (AID 1159520); conditions: Tet-on RORgamma CHO cells viability, ATP luminescence, 16 h; series mostly up to 92.4 µM; further: nearly all actives have a fitted effect of over 50% in size
# In short: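 Cytotoxicity was read from cellular ATP (CellTiter-Glo luminescence) after 16 hr at 37 C with 1 uM doxycycline induction. The inducer was added 2 hr after compound transfer to Tet-on ROR gamma CHO cells.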
# [16] = target: Nuclear receptor ROR-gamma (Homo sapiens) (UniProt P51449); assay: qHTS assay to identify small molecule antagonists of the retinoid-related orphan receptor gamma (ROR-gamma) signaling pathway (AID 1159521; further: nearly all actives have a fitted effect of over 50% in size; further: potency means the concentration at half of the fitted maximal effect); conditions: Tet-on RORgamma CHO cells, RORE-luciferase, 16 h; series mostly up to 92.4 µM
# In short: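 Readout: ONE-Glo luciferase luminescence, 30 min at room temperature. System: Tet-on RORγ CHO, RORE-LUC. Sequence: compound 2 h, doxycycline 1 uM final, 16 h at 37 C.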
# [17] = qHTS assay to identify small molecule agonists of the AP-1 signaling pathway (AID 1159526; calls by dose curve); conditions: ME-180 AP-1-bla reporter, beta-lactamase FRET ratio, 5 h; series mostly up to 76.8 µM
# [18] = qHTS assay to identify small molecule agonists of the AP-1 signaling pathway - cell viability counter screen (AID 1159525; calls by dose curve; further: nearly all actives have a fitted effect of over 55% in size); conditions: ME-180 (cervical carcinoma) AP-1-bla cells viability, ATP luminescence, 5 h; series mostly up to 76.8 µM
# In short: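 Luminescent ATP readout (Cell Titer Glo, 30 min RT), normalised to DMSO and tetra n-octyl ammonium bromide controls. Cells were ME-180 AP-1-bla in 0.5% dialyzed FBS Opti-MEM, with a 5 h, 37 °C compound exposure.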
# [19] = target: Vitamin D3 receptor (Homo sapiens) (UniProt P11473); assay: qHTS assay to identify small molecule agonists of the vitamin D receptor (VDR) signaling pathway (AID 743222; calls by dose curve); conditions: HEK293T VDR-UAS-bla, beta-lactamase FRET ratio, 16 h; series mostly up to 63.5 µM
# In short: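 VDR-bla cells were seeded, left 4 h, treated with compounds in DMSO for 16 h, incubated 2 h at RT with B/G FRET substrate, and read for fluorescence.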
# Peroxisome proliferator-activated receptor delta (Homo sapiens), sequence (Q03181 whole entry, looked up): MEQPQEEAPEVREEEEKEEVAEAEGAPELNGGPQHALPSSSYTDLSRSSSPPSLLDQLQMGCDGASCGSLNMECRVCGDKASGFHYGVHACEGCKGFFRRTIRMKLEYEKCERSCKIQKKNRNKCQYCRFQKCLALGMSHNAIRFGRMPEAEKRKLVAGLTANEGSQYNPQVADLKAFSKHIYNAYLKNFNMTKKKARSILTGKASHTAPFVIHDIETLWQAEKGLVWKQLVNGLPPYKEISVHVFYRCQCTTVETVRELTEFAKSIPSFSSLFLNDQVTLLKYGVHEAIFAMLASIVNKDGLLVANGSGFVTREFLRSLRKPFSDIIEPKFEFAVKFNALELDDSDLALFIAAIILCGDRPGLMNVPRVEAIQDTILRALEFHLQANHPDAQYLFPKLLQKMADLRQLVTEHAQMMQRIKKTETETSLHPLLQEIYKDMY
# Vitamin D3 receptor (Homo sapiens), sequence (P11473 whole entry, looked up): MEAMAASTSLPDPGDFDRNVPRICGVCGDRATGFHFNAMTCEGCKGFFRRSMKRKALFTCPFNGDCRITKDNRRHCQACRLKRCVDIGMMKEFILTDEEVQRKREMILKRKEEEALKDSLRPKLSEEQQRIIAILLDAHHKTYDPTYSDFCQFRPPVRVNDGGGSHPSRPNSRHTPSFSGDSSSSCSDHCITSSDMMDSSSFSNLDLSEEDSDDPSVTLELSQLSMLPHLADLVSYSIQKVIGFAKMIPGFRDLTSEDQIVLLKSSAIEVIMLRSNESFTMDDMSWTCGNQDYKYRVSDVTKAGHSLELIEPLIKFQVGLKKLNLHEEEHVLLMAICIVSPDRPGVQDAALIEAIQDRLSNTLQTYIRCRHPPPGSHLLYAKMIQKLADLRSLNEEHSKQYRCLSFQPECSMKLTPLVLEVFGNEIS
# Bile acid receptor (Homo sapiens), sequence (Q96RI1 whole entry, looked up): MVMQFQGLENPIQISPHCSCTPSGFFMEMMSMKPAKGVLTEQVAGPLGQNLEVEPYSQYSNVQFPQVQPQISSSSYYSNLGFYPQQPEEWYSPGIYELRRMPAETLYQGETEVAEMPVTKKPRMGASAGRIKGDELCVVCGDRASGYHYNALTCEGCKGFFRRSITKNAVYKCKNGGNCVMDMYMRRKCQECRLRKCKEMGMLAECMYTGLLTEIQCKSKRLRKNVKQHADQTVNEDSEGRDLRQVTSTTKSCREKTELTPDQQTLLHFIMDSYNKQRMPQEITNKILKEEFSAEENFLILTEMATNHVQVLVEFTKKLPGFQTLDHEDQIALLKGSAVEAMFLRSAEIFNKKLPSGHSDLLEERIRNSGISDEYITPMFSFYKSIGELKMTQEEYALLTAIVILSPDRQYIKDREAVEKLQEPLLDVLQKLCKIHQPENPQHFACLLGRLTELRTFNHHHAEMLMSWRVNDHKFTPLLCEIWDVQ
SMILES,outcome [1],outcome [2],outcome [3],Potency [4],outcome [5],outcome [6],outcome [7],outcome [8],outcome [9],outcome [10],outcome [11],outcome [12],outcome [13],outcome [14],Potency [15],Potency [16],Potency [17],Potency [18],outcome [19]
CCC[N+](=O)[O-],inactive,inactive,inactive,inactive,inactive,inactive,inactive,inactive,inactive,inactive,inactive,inactive,inactive,inactive,inactive,4.25 µM (active) and inactive,inactive,,
CC(C)NC(=O)N1CC(=O)N(c2cc(Cl)cc(Cl)c2)C1=O,inactive,inactive,inactive,inactive,,,,inactive,,inactive,inactive,inactive,inactive,inactive,inactive,inactive,inactive,inactive,
COc1ccc2c3c1O[C@H]1[C@@H](O)C=C[C@H]4[C@@H](C2)N(C)CC[C@@]341,inactive,inactive,inactive,42.6 µM (active),inactive,inactive,inactive,inactive,inactive,inactive,inactive,inactive,inactive,inactive,inactive,60.1 µM (active) and inactive,inactive,inactive,
Clc1ccc(Cl)cc1,inactive,inactive,inactive,inactive,,inactive,,inactive,inactive,inactive,inactive,inactive,inactive,inactive,inactive,inactive,inactive,,
CCCCCCCCCCCC#N,inactive,inactive,inactive,inactive,inactive,,inactive,inactive,inactive,,inactive,inactive,inactive,inactive,inactive,inactive,inactive,inactive,inactive
C[C@]12CC[C@H]3[C@@H](CC[C@@]45O[C@@H]4C(O)=C(C#N)C[C@]35C)[C@@H]1CC[C@@H]2O,inactive,inactive,inactive,inactive,,inactive,,inactive,,,inactive,inactive,inactive,inactive,inactive,48.6 µM (active),inactive,inactive,
c1cc2c3c(cccc3c1)CC2,inactive,inactive,inactive,inactive,,,,inactive,,,inactive,inactive,inactive,inactive,inactive,inactive,inactive,inactive,
O=S(=O)(c1ccc(O)cc1)c1ccc(O)cc1,inactive,inactive,inactive,inactive,inactive,inactive,inactive,inactive,inactive,,inactive,inactive,inactive,inactive,inactive,,inactive,,
Cc1cc(-c2cc(C)c(N)c(C)c2)cc(C)c1N,inactive,inactive,inactive,inactive,,inactive,,inactive,inactive,inactive,inactive,inactive,inactive,inactive,inactive,inactive,inactive,,
